Measured potencies and affinities stand elsewhere.
These compounds were tested on Staphylococcus aureus. Conditions: Concentration 32 ug.mL-1; ASSAY_TEST Inhibition of Bacterial Growth; detection method Absorption (OD600); MEDIA CAMHB; plate type 384well; NBS; CORNING #3640; time 18 hr.

Row | SMILES | Inhibition [%]
1 | Nc1c2c(nc3nc4ccccc4nc13)CCCC2 | 36.81
2 | CNC(=O)c1cc2cc(OCc3ccccc3)ccc2n1C | 23.23
3 | C#CCN(C)c1cc(Cl)nc(N)n1 | 26.35
4 | N#Cc1c(N)nc(N2CCCCC2)c(C#N)c1-c1ccccc1 | 14.68
5 | COc1ccc(C2c3ccc4ccccc4c3Oc3nc4c(c(N)c32)CCCC4)c(OC)c1 (stereo not drawn) | -6.11
6 | O=C(N[C@H]1CC[C@H](O)CC1)c1ccccc1 | 23.34
7 | Cc1nn(-c2ccccc2)c2ncnc(Nc3ccccc3)c12 | 6.52
8 | O=Cc1cc2ccccc2nc1Cl | 19.39
9 | COc1ccccc1C1c2c(ccc3ccccc23)OC(=N)C1(Br)C#N (stereo not drawn) | 32.97
10 | CC(C)(C)OC(=O)Nc1ccccn1 | 38.41
11 | NNC(=O)c1c[nH]c2ccc(OCc3ccccc3)cc12 | 2.88
12 | CC(C)(C)OC(=O)Nc1ncccc1Br | 38.27
13 | C=C1CN(C)c2c(C#N)cc(C#N)c(=N)n21 | 13.03
14 | O=C1C=C(Nc2ccccc2)C(=O)N1c1ccccc1 | 3.04
15 | C#CCN(C)c1nc(NCCCCC2CCN(Cc3ccccc3)CC2)c(C#N)cc1C#N | 0.89
16 | Clc1ccc(-c2cn3ccccc3n2)cc1 | 13.75
17 | C#CCN(C)Cc1cc2cc(OCCC3CCN(Cc4ccccc4)CC3)ccc2n1C.Cl | 28.43
18 | CCOC(=O)C1=C(C)OC(N)=C(C#N)C1c1ccncc1 (stereo not drawn) | 26.79
19 | Cn1c(CNNC(=O)Cc2cccc3ccccc23)cc2ccccc21 | -5.85
20 | COc1ccc2c(c1)cc(C(=O)Nc1ccccc1)n2C | 20.93

Row | SMILES | Inhibition [%]
21 | Cn1c(C(=O)N2CCOCC2)cc2cc(OCCCC3CCN(Cc4ccccc4)CC3)ccc21 | 23.07
22 | Cl.ClCCCCN1CCCCC1 | 1.62
23 | CC#CCN.Cl | 31.78
24 | N#Cc1c(N)nc(N2CCOCC2)c(C#N)c1-c1ccccc1 | 7.58
25 | Cn1c(CO)cc2cc(OCCCC3CCN(Cc4ccccc4)CC3)ccc21 | 7.02
26 | Cc1ccc(CNNC(=O)c2c[nH]c3ccccc23)cc1 | -8.4
27 | C=C1CN(C)c2c(C#N)c(-c3ccccc3)c(C#N)c(=N)n21 | 11.22
28 | C#CCN(C)c1nc(OC)c(C#N)c(-c2ccccc2)c1C#N | 44.46
29 | CC(=O)Oc1ccc(C=C2N=C(C)OC2=O)cc1 | 8.81
30 | CN1C/C(=C\Cl)n2c1c(C#N)cc(C#N)c2=O | 23.22
31 | CCOC(=O)CCc1c[nH]c2ccccc12 | -15.79
32 | CC(=O)C(=Cc1ccccc1)C(=O)O[C@H]1C[C@H](C)CC[C@H]1C(C)C | 27.78
33 | CN(N=O)C(=O)NC1(C(=O)O)CC1c1ccccc1 (stereo not drawn) | 15
34 | Nc1c2c(nc3c1C(c1ccc([N+](=O)[O-])cc1)c1c(ccc4ccccc14)O3)CCCC2 (stereo not drawn) | 18.24
35 | Cl.NC1(C(=O)O)CC1c1ccccc1 (stereo not drawn) | 12.81
36 | COc1ccc(CNNC(=O)c2cc3ccccc3[nH]2)cc1 | 2.37
37 | Cc1ccc(C2CC2(N)C(=O)O)cc1.Cl (stereo not drawn) | 8.71
38 | N#Cc1cc(C#N)c(N2CCCCC2)nc1Cl | 15.2
39 | N#C[C@]1(Br)C(=N)Oc2ccc3ccccc3c2[C@@H]1c1ccc([N+](=O)[O-])cc1 | 26.21

These compounds were tested on Escherichia coli. Conditions: Concentration 32 ug.mL-1; ASSAY_TEST Inhibition of Bacterial Growth; detection method Absorption (OD600); MEDIA CAMHB; plate type 384well; NBS; CORNING #3640; time 18 hr.

Row | SMILES | Inhibition [%]
40 | Nc1c2c(nc3nc4ccccc4nc13)CCCC2 | -11.07
41 | CNC(=O)c1cc2cc(OCc3ccccc3)ccc2n1C | -13.67
42 | C#CCN(C)c1cc(Cl)nc(N)n1 | -8.33
43 | N#Cc1c(N)nc(N2CCCCC2)c(C#N)c1-c1ccccc1 | -11.69
44 | COc1ccc(C2c3ccc4ccccc4c3Oc3nc4c(c(N)c32)CCCC4)c(OC)c1 (stereo not drawn) | -4.44
45 | O=C(N[C@H]1CC[C@H](O)CC1)c1ccccc1 | -10.8
46 | Cc1nn(-c2ccccc2)c2ncnc(Nc3ccccc3)c12 | 10.84
47 | O=Cc1cc2ccccc2nc1Cl | 16.87
48 | COc1ccccc1C1c2c(ccc3ccccc23)OC(=N)C1(Br)C#N (stereo not drawn) | -9.16
49 | CC(C)(C)OC(=O)Nc1ccccn1 | -0.38
50 | NNC(=O)c1c[nH]c2ccc(OCc3ccccc3)cc12 | 0.02
51 | CC(C)(C)OC(=O)Nc1ncccc1Br | -5.45
52 | C=C1CN(C)c2c(C#N)cc(C#N)c(=N)n21 | -14.43
53 | O=C1C=C(Nc2ccccc2)C(=O)N1c1ccccc1 | 4.55
54 | C#CCN(C)c1nc(NCCCCC2CCN(Cc3ccccc3)CC2)c(C#N)cc1C#N | -7.65
55 | Clc1ccc(-c2cn3ccccc3n2)cc1 | 15.37
56 | C#CCN(C)Cc1cc2cc(OCCC3CCN(Cc4ccccc4)CC3)ccc2n1C.Cl | -29.82
57 | CCOC(=O)C1=C(C)OC(N)=C(C#N)C1c1ccncc1 (stereo not drawn) | -33.19
58 | Cn1c(CNNC(=O)Cc2cccc3ccccc23)cc2ccccc21 | -4.9
59 | COc1ccc2c(c1)cc(C(=O)Nc1ccccc1)n2C | -8.29

Row | SMILES | Inhibition [%]
60 | Cn1c(C(=O)N2CCOCC2)cc2cc(OCCCC3CCN(Cc4ccccc4)CC3)ccc21 | -10.59
61 | Cl.ClCCCCN1CCCCC1 | -1.96
62 | CC#CCN.Cl | 20.2
63 | N#Cc1c(N)nc(N2CCOCC2)c(C#N)c1-c1ccccc1 | 0.53
64 | Cn1c(CO)cc2cc(OCCCC3CCN(Cc4ccccc4)CC3)ccc21 | -17.9
65 | Cc1ccc(CNNC(=O)c2c[nH]c3ccccc23)cc1 | -3.7
66 | C=C1CN(C)c2c(C#N)c(-c3ccccc3)c(C#N)c(=N)n21 | -20.05
67 | C#CCN(C)c1nc(OC)c(C#N)c(-c2ccccc2)c1C#N | -5.76
68 | CC(=O)Oc1ccc(C=C2N=C(C)OC2=O)cc1 | 9.02
69 | CN1C/C(=C\Cl)n2c1c(C#N)cc(C#N)c2=O | -15.97
70 | CCOC(=O)CCc1c[nH]c2ccccc12 | -15.2
71 | CC(=O)C(=Cc1ccccc1)C(=O)O[C@H]1C[C@H](C)CC[C@H]1C(C)C | 14.92
72 | CN(N=O)C(=O)NC1(C(=O)O)CC1c1ccccc1 (stereo not drawn) | 11.14
73 | Nc1c2c(nc3c1C(c1ccc([N+](=O)[O-])cc1)c1c(ccc4ccccc14)O3)CCCC2 (stereo not drawn) | 7.89
74 | Cl.NC1(C(=O)O)CC1c1ccccc1 (stereo not drawn) | 11.66
75 | COc1ccc(CNNC(=O)c2cc3ccccc3[nH]2)cc1 | -1.53
76 | Cc1ccc(C2CC2(N)C(=O)O)cc1.Cl (stereo not drawn) | 6.19
77 | N#Cc1cc(C#N)c(N2CCCCC2)nc1Cl | 9.21
78 | N#C[C@]1(Br)C(=N)Oc2ccc3ccccc3c2[C@@H]1c1ccc([N+](=O)[O-])cc1 | 11.8

From ChEMBL document CHEMBL4513135, “CO-ADD screening of IQOG CSIS (Spain) compounds”
